Source: PubChem BioAssay (several laboratories)
Most compounds without a hit are left out; they make up all but 0.5% or so of the library.
AddAB inh: less growth of phage-infected E. coli with AddAB; E. coli expressing H. pylori AddAB, absorbance growth; inhibition, % at 11.9 µM; 0.29% of 330,000 active; AID 435030; in the data active means inhibition above about 12%;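 further: 0% = vehicle wells of infected cells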
E coli growth-1: E. coli growth inhibition | Escherichia coli growth, OD600, 23 h; hits give low values | OD600 absorbance (concentration not given with the values) | 0.21% of 330,000 active;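 active means OD600 absorbance below the run mean of sample wells minus 3.6 SD, in any replicate, cut at about 0.56 in these data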
E coli growth-2: counter-screen for AddAB inhibitors: E. coli growth inhibition. inhibition, % at 11.9 µM. AID 449728. E. coli V3065 growth, OD600 absorbance, 18 h. 0.27% of 330,000 active;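 active means inhibition above the campaign's mean inhibition across all tested compounds plus 3 SD, cut at about 9.9% in these data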;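 further: uninfected addAB+ strain grown without phage in ampicillin broth; 0% = DMSO wells and 100% = ciprofloxacin 0.95 µg/ml wells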
phage Ecoli inh: E. coli growth loss with phage present. growth absorbance. inhibition, % at 11.9 µM. 0.26% of 360,000 active. AID 651602; in the data active means inhibition above about 11%
Tat transport: blocks Tat-dependent protein export in E. coli; E. coli MC4100 TorA-mCherry Tat export, fluorescence; inhibition, % at 10 µM; 0.036% of 340,000 active;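 active means mean replicate inhibition at least 50% and at least half of replicates individually reaching 50%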;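 further: exported cargo escapes ClpAP degradation while cytoplasmic cargo is degraded and loses fluorescence; 0% = median of neutral control wells and 100% = median of NaSCN control wells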
AddAB confirm: growth loss of T4-infected E. coli expressing H. pylori AddAB, confirmed | 64% of 880 active | shares compounds with AddAB inh | E. coli V3065 expressing H. pylori AddAB, T4 phage, OD; T4 phage with gene 2 nonsense mutations | inhibition, % at 11.9 µM;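 active means mean inhibition above a set limit taken from the earlier primary screen, cut at about 13% in these data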;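 further: higher means less bacterial growth since AddAB block lets phage replicate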
RecBCD counter: reduces growth of phage-infected RecBCD+ E. coli, AddAB inhibitor counter-screen | shares compounds with AddAB inh | E. coli V66 + mutant T4 phage, OD growth | inhibition, % at 11.9 µM | 73% of 880 active | AID 488955;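 active means mean inhibition above the mean of solvent-only control wells plus 3 SD, cut at about 4% in these data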;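 further: optical density read after an 18 h incubation at 37 °C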
Bact viability: counter-screen: bacterial growth inhibition; shares compounds with AddAB inh; bacterial viability, absorbance (AddAB counterscreen); inhibition, % at 11.9 µM; 35% of 880 active; in the data active means inhibition above about 25%
* = called active by the depositor; . = no result shown.

SMILES	AddAB inh	E coli growth-1	E coli growth-2	phage Ecoli inh	Tat transport	AddAB confirm	RecBCD counter	Bact viability
CC1=C(C(=O)OCC2CCCO2)C(c2coc3ccc(C)cc3c2=O)C2=C(CCCC2=O)N1 (stereo not drawn)	99*	0.67	91*	4	7	0	1	-1
CCOC(=O)N1CCN(C(=O)c2cc3c(s2)-c2ccccc2OC3)CC1	0	0.7	2	4	3	.	.	.
CC1=C(C(N)=O)C(c2cccs2)n2nc(-c3cccc(Cl)c3)nc2N1 (stereo not drawn)	0	0.71	-2	.	3	.	.	.
NS(=O)(=O)c1ccc(CCNC(=O)CSc2ccsc2[N+](=O)[O-])cc1	16*	0.64	15*	7	-1	40*	5.4*	32*
CCOC(=O)N1CCN(c2c(NCCCN3CCCCCC3)c(=O)c2=O)CC1	12*	0.75	5	3	-2	0	1	-2
Cc1ccc(S(=O)(=O)N2CCC(C(=O)OCc3ccccc3)CC2)cc1C	21*	0.63	8	-1	10	-5	-1	-4
Cc1ccc(OCC(=O)c2c[nH]c3ccccc23)c([N+](=O)[O-])n1	23*	0.64	20*	7	7	46*	6.8*	42*
N/C(=N/OC(=O)c1ccc(Cl)cc1)c1ncc([N+](=O)[O-])s1	19*	.	6	6	-10	43*	1	1
O=C(N/N=C\c1ccc(F)cc1)c1ccc(Cn2cc(Br)c([N+](=O)[O-])n2)o1	36*	.	33*	9	-1	54*	5.8*	38*
O=C(Nc1ccc(N2CCOCC2)cc1)c1ccc([N+](=O)[O-])o1	16*	0.61	13*	8	-3	69*	8.5*	20
O=C(Cc1cccs1)NCCn1ccc2ccccc21	99*	0.77	95*	3	7	-1	2	-1
CCCCN1C(=S)NC[C@@H]1c1ccccc1	4	.	1	3	2	.	.	.
Cc1ccc(NC(=O)CCNC(=O)c2ccco2)cc1	15*	0.69	5	1	-16	6	4	8
Cc1ccc(CNC(=O)COC(=O)c2cnccn2)cc1	0	0.74	-1	.	0	.	.	.
COc1ccc(OC)c(-c2c3cc(O)c(=O)cc-3oc3cc(O)c(O)cc23)c1	14*	.	4	.	20	7	3	2
O=C(COC(=O)C1CCN(S(=O)(=O)c2ccc3c(c2)OCCO3)CC1)NC1CCS(=O)(=O)C1 (stereo not drawn)	26*	0.68	9.8*	0	-3	-6	-2	-5
CCCCCCn1cc(C(=O)OCC)c(=O)c2cc(F)c(F)cc21	3	0.7	1	2	5	.	.	.
O=C(COC(=O)C1CCN(S(=O)(=O)c2ccc3c(c2)OCCO3)CC1)NC1CCCCC1	0	0.68	3	2	2	.	.	.
Cc1cccc(-n2ncc3c(N4CCC5(CC4)OCCO5)ncnc32)c1	32*	0.74	5	2	-4	3	0	-1
CCCCCCn1c2c(c(=N)c3c1CCC3)CCC2	2	0.6	1	3	-10	.	.	.
O=C(NN=Cc1cc([N+](=O)[O-])ccc1O)c1cccc2cc[nH]c12	.	0.71	.	.	.	.	.	.
O=C(Oc1c(Cl)cc(Cl)c2cccnc12)c1cccc([N+](=O)[O-])c1	30*	0.071*	28*	.	2	62*	59*	58*
O=C1NCCCC1C(=O)N1CCCCC1 (stereo not drawn)	0	0.64	1	4	6	.	.	.
CC(=O)N(/N=C/c1ccc([N+](=O)[O-])o1)c1nc2ccccc2c(=O)n1-c1ccccc1	15*	.	11*	6	6	29*	3	13
CCOc1cc(/C=N\NC(=O)OC(C)(C)C)ccc1OC(=O)c1ccco1	4	.	0	4	-3	.	.	.
CCCc1cc(C(=O)Nc2ccccc2SC)no1	98*	0.76	91*	3	-6	0	0	-3
